Assay outcomes (PubChem BioAssay)
This is a sample that favours compounds with a hit; in the whole collection about 18% have one here.
TDP1 cell noCPT: qHTS for Inhibitors of human tyrosyl-DNA phosphodiesterase 1 (TDP1): qHTS in cells in absence of CPT | DT40 Tdp1-/- hTDP1 cells, no CPT, ATP luminescence, 48 h | Potency, µM (doses to about 46.2 µM), most hits filed as inhibitors | 420,000 tested, 15% active | AID 686978, 2013; further: nearly all actives have a fitted effect of over 55% in size
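Seeded 400 DT40-hTDP1 cells/well (vehicle DMSO, no 20 nM CPT); pinned compounds; ≥48 hr at 37 °C; CellTiter-Glo luminescence as viability measure.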
TDP1 inh: inhibitors of human tyrosyl-DNA phosphodiesterase TDP1. recombinant TDP1, AlphaScreen DNA substrate cleavage. Potency, µM (highest dose often 130 µM), actives largely listed as inhibitors. 350,000 tested, 0.28% active; further: nearly all actives have a fitted effect of over 40% in size
Target sequence (Q9NUW8 whole entry, looked up): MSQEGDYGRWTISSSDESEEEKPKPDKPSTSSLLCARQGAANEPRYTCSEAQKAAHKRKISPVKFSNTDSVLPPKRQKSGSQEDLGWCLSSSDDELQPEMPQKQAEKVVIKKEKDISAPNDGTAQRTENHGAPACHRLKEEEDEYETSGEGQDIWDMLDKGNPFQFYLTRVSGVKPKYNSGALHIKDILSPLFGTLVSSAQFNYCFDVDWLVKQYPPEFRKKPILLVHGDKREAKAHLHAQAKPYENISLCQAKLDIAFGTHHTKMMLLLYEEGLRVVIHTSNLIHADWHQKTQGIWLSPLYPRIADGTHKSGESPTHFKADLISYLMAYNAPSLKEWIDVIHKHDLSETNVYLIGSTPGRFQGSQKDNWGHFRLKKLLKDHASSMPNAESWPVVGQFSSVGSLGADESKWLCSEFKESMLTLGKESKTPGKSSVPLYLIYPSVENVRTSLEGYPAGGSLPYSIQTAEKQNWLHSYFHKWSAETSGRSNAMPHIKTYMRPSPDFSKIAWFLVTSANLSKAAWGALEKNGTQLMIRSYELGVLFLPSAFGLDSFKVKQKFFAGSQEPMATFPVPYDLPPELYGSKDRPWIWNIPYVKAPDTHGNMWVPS
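Steps: enzyme plus compound, 15 min RT; add biotin/phosphotyrosine-FITC oligonucleotide (15 nM final), react 5 min; add donor/acceptor beads (10 ug/ml final), 10 min; read AlphaScreen. Tdp1 at 1 nM final.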
Six1-Eya2 inh: inhibitors of human Six1/Eya2 interaction; Q15475+O00167; AID 651725; activity change, % (test concentration not listed); AlphaScreen GST-Six1/His-Eya2 binding, biochemical; hits give low values; 360,000 tested, 0.56% active; in the data active means activity change below about -65%; inconclusive means mostly about -30% to -63%
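GST-Six1 + His-Eya2 (5X stock: 250/500 nM); Tris pH 8.0, 300 mM NaCl, 0.05% BSA, 0.02% Tween 20; GSH donor/Ni acceptor beads; 1 h 37 °C dark; AlphaScreen readout.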
TDP1 cell CPT: DT40-hTDP1 cell growth loss with CPT | chicken DT40 Tdp1-/-;hTDP1 cells + 20 nM CPT, ATP luminescence, 48 h | Potency, µM (titrated, usually from 46.2 µM), hits mostly inhibitors | 420,000 tested, 12% active | AID 686979; further: nearly all actives have a fitted effect of over 55% in size
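Chicken DT40 Tdp1-/- cells stably complemented with human TDP1 were seeded at 400 cells/well in medium containing 20 nM camptothecin, exposed to pin-transferred compounds, and grown at 37 °C for at least 48 hr. Viability was read as ATP luminescence.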
IL1B secr inh: inhibitors of inflammasome signaling (IL-1 beta secretion) | THP-1 LPS/ATP IL-1B secretion, AlphaLISA, 16 h; hits give low values | activity change, % at 57.5 µM | 360,000 tested, 4.7% active; in the data active means activity change below about -50%; inconclusive means mostly about -30% to -49%
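Secreted IL-1B measured by AlphaLISA bead assay after 16 h compound exposure of THP-1 cells; compounds (final up to 57.5 uM) added 1 h before LPS (250 ng/mL) and ATP (1.25 mM) stimulation; lower signal means less secretion.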
CtBP-E1A blk: CtBP/E1A binding inhibition | AlphaScreen GST-E1A/His-CtBP binding, 1536-well; hits give low values | activity change, % (test concentration not listed) | 340,000 tested, 0.49% active; in the data active means activity change below about -65%; inconclusive means mostly about -30% to -63%
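Protein mix (5X: 125 nM each GST-E1A, His-CtBP) was incubated with pinned compound 2 h at 37 deg C in dark, in 50 mM Tris pH 8.0 buffer with 300 mM NaCl. Glutathione donor and nickel acceptor beads followed; AlphaScreen signal read after 1 h.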
Numbers stand for hits; 0 = inactive; ? = inconclusive; - = no result shown; ! = a repeat was not active; [ ] = remark or other dose. Unless noted, the call rests on the fitted dose curve; in most records, active means well fitted curve in the direction sought with a large enough effect; inconclusive means small, poorly fitted or top-dose-only effect, or another doubt; inactive means no such curve, though single readings can be large; an effect the other way counts as inactive or inconclusive.

SMILES	TDP1 cell noCPT	TDP1 inh	Six1-Eya2 inh	TDP1 cell CPT	IL1B secr inh	CtBP-E1A blk
O=C(N/N=C/c1c(Cl)cccc1Cl)c1ccc(-n2cnnn2)cc1	0	56µM	0	0	0	-
CCN(Cc1ccccc1)C(=O)CN1C(=O)COc2ccc(S(=O)(=O)NC3CCCC3)cc21	?	0	0	16µM	0	0
COc1ccc(CCNC(=O)C2CCC(=O)N(C3CCCCCC3)C2)cc1 (centres undefined)	0	0	0	0	0	0
CC(=O)Nc1ccc(S(=O)(=O)Nc2ccc(F)c([N+](=O)[O-])c2)cc1	0	0	0	0	0	0
CCCC(C)(C)C(=O)N1CCC1(C)C(=O)Nc1cccc(OC)c1 (centres undefined)	?	-	0	?	0	0
Cc1ccccc1N(CC(=O)NC1CCCC1)C(=O)c1oc(C(C)(C)C)cc1C	14µM	0	0	16µM	?	0
O=C(CNC(=O)c1ccco1)Nc1ccc(F)cc1	?	0	0	?	0	-96.3
CCCCN(C(=O)c1ccc(S(=O)(=O)N2CCCC2)cc1)C1CCS(=O)(=O)C1 (centres undefined)	0	-	0	0	0	0
CC1(C)C(=O)Nc2ccccc2N1C(=O)CN1C(=O)c2ccccc2C1=O	0	0	0	0	0	0
COc1ccc(NC(=O)NC(C)c2c(-n3cccc3)sc3c2CCN(C)C3)c(OC)c1 (centres undefined)	23.1µM	0	-	?	-	-
O=[N+]([O-])/C(C(Cl)=C(Cl)Cl)=C(/Sc1ccccc1)N1CCCCC1	13µM	0	0	?	-89	0
CCN1/C(=C/C(C)=O)Sc2ccc(OC)cc21	13µM	0	0	7.1µM!	0	0
CC(C)N(Cc1ccccc1)C(=O)C1CCN(c2ncnc3c2nc2n3CCCCC2)CC1	18µM	0	0	?	0	0
Cc1ccsc1C(=O)OCC(=O)NC1CCCCC1C (centres undefined)	0	0	0	0	0	0
Cc1cc(F)ccc1-c1cc(C(=O)NCc2ccc(C(F)(F)F)cc2)[nH]n1	0	-	0	?	0	0
COc1cccc(/C=N/NC(=O)c2c(C)nc3ccc(Cl)cn23)c1O	1µM	-	-78	0.92µM	0	-94
Cn1ccnc1SCC(=O)c1c[nH]c2ccccc12	0	0	0	0	0	0
Oc1c(Cl)cc(Cl)cc1CNc1ccc(Br)cn1	0	0	-70	0	-85	-75
CC(C)Cc1nn2c(=O)cc(COC(=O)c3cccc(NS(C)(=O)=O)c3)nc2s1	0	0	-	0	-	-
COc1ccc(-c2[nH]c(-c3ccc(C)cc3)nc2SCC(=O)NCC2CCCO2)cc1 (centres undefined)	?	0	-	?	-	-
CCOC(=O)C[N+](C)(C)CCOC1CC2CCC1(C)C2(C)C (centres undefined)	7.3µM	0	0	16µM	0	0
O=C(Nc1nc2ccccc2s1)NC1CCCCC1	0	0	0	?	0	0
CN(c1ccccc1)S(=O)(=O)c1cccc(NC(=O)c2ccc3ncsc3c2)c1	?	0	0	10µM	-69	0
CCOC(=O)c1c(C)c(C)n(Cc2cccc(OC)c2OC)c1C	23µM	0	0	?	0	0
CCOC(=O)CN1C(=O)C(C)(C)Oc2ccc(C(=O)Nc3ccccc3OC)cc21	23µM	0	0	16µM	0	0
CC1(C(=O)NS(=O)(=O)c2ccc(F)cc2F)CCN1C(=O)Cc1cccc2ccccc12 (centres undefined)	0	-	0	0	0	0
COC(=O)c1cccc(Cn2c(Cl)c(/C=N/NC(=O)c3ccco3)sc2=O)c1	9.2µM	0	0	?	?	0
O=C(/C=C/c1cccc(Cl)c1)Nc1ncccn1	0	0	0	0	0	0
COc1ccc(NC(=O)CN(C)C(=O)CCCc2nc3ccccc3s2)cc1	?	0[0.505 µM]	0	0	0	0
